Source: the supplement of paper PMC11732987, “Enantioselective OTUD7B fragment discovery through chemoproteomics screening and high-throughput optimisation” (Communications Chemistry, 2025)

Columns and labels:
Assay in all cases: log2 ratio of Biotin-Ahx-Ub-VS probe labelling (fragment/DMSO); higher = less target engagement (more negative = stronger competition), active = hit call of the paper (q ≤ 0.05, log2 ratio ≤ -1)
Conditions in all cases: compound concentration: 200 uM; treatment time: 3 h
USP9X = USP9X (UniProt Q93008)
In short: (§1)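 In triplicate, 495 µg of HEK293T lysate per sample was incubated with fragment at 200 µM or vehicle for 3 h. Biotin-Ahx-Ub-VS was then added to 0.5 µM final for 1 h, and labelled DUBs were captured with NeutrAvidin, digested with LysC and trypsin, and measured by diaPASEF LC-MS/MS. Data are average log2 fragment/vehicle ratios by unpaired t-test from global-median-normalised Spectronaut label-free quantities, restricted to proteins with ≥2 unique peptides.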

UniProt O00487 = target: UniProt O00487
In short: as §1

UniProt O00507 = target: UniProt O00507
In short: as §1

UniProt P51784 = target: UniProt P51784
In short: as §1

UniProt Q5T2D3 = target: T1, UniProt Q5T2D3
T1 sequence (whole entry): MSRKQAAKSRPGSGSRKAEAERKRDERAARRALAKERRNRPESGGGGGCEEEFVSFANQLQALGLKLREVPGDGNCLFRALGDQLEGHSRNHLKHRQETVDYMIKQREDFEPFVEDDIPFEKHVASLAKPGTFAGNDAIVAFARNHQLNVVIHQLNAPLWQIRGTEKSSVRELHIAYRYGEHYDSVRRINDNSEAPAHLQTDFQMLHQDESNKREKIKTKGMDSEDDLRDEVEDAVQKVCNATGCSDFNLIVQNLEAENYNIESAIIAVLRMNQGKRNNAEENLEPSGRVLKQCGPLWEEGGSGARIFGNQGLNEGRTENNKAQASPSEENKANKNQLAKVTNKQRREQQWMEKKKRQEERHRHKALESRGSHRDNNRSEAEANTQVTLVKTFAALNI
In short: as §1

UniProt Q8TE49 = target: T2, UniProt Q8TE49
T2 sequence (whole entry): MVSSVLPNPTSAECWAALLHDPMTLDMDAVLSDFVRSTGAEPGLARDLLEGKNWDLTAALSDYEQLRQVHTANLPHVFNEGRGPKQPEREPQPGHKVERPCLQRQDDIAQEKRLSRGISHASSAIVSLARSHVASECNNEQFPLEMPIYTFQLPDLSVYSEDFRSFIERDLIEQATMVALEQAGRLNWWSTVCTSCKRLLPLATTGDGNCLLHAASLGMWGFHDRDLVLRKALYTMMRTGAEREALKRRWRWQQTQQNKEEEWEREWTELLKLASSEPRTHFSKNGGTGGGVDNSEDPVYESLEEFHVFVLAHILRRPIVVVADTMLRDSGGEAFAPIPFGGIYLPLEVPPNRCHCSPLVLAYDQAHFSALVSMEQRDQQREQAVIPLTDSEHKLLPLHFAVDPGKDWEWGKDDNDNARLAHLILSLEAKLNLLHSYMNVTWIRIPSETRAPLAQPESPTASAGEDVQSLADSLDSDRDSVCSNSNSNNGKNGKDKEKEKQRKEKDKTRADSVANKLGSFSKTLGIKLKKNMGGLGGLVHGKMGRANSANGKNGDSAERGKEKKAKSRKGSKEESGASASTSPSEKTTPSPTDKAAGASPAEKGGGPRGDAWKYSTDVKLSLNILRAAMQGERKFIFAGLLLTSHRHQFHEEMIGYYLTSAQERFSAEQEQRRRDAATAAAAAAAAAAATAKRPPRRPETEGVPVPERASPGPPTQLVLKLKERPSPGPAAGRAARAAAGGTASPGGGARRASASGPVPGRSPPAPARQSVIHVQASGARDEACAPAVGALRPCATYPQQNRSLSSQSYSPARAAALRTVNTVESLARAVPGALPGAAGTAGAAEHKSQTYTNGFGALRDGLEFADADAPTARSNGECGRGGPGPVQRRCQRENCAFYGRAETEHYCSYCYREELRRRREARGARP
In short: as §1

UniProt Q9P2H5 = target: T3, UniProt Q9P2H5
T3 sequence (whole entry): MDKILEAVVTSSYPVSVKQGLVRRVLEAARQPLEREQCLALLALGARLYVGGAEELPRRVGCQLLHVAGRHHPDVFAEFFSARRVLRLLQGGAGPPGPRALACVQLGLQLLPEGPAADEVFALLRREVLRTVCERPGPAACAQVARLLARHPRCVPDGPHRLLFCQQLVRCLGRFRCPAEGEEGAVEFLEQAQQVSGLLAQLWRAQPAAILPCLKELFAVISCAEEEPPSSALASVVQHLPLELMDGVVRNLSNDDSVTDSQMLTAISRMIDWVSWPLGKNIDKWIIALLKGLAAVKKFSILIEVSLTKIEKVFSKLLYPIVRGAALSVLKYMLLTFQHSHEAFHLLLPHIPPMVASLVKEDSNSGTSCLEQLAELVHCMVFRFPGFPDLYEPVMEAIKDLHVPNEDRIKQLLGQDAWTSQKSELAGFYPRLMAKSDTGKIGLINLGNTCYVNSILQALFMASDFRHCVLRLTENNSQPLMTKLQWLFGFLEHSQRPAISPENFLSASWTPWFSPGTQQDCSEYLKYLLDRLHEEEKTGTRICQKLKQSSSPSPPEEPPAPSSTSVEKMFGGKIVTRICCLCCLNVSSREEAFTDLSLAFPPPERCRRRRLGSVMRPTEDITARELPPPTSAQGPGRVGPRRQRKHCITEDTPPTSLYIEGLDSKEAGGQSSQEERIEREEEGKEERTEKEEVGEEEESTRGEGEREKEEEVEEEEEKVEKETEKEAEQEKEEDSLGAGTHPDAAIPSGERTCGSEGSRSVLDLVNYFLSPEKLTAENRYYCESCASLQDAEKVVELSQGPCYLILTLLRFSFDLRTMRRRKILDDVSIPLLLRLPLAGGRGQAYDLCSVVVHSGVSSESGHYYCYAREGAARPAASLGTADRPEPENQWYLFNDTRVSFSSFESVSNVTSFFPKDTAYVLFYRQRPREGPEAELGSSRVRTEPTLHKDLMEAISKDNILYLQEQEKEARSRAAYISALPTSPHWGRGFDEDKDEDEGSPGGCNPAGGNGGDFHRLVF
In short: as §1

UniProt Q9UGI0 = target: T4, UniProt Q9UGI0
T4 sequence (whole entry): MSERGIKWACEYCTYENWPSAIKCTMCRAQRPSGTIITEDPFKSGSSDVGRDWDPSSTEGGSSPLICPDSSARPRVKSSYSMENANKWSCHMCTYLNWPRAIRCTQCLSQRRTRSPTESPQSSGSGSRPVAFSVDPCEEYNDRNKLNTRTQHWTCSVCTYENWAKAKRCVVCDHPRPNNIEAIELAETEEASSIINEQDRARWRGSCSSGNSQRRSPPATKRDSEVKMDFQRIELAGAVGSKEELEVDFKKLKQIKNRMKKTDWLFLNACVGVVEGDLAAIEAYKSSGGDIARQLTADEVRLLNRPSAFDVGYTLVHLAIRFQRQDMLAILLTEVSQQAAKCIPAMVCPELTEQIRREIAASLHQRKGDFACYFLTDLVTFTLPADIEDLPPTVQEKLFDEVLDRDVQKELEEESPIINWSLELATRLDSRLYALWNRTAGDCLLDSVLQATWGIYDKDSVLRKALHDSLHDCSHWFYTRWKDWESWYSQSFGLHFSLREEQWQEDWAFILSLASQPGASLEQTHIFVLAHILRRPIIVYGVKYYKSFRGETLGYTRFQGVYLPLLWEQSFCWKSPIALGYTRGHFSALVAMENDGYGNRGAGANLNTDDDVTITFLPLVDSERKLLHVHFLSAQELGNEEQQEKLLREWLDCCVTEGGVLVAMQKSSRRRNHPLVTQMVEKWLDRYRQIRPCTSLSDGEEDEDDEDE
In short: as §1

YOD1 = target: T5, YOD1 (UniProt Q5VVQ6)
T5 sequence (whole entry): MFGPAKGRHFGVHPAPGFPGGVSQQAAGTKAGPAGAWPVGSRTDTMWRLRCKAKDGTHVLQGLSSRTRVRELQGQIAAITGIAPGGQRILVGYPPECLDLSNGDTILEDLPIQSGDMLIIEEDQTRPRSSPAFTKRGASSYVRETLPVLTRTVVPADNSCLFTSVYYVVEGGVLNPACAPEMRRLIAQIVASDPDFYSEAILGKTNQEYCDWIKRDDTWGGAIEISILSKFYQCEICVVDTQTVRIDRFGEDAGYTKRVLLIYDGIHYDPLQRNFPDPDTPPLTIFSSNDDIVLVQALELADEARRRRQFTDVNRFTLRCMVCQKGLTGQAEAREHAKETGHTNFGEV
In short: as §1

Measured: log2 ratio of Biotin-Ahx-Ub-VS probe labelling

USP9X, sequence (Q93008 whole entry, the tested form may be a part): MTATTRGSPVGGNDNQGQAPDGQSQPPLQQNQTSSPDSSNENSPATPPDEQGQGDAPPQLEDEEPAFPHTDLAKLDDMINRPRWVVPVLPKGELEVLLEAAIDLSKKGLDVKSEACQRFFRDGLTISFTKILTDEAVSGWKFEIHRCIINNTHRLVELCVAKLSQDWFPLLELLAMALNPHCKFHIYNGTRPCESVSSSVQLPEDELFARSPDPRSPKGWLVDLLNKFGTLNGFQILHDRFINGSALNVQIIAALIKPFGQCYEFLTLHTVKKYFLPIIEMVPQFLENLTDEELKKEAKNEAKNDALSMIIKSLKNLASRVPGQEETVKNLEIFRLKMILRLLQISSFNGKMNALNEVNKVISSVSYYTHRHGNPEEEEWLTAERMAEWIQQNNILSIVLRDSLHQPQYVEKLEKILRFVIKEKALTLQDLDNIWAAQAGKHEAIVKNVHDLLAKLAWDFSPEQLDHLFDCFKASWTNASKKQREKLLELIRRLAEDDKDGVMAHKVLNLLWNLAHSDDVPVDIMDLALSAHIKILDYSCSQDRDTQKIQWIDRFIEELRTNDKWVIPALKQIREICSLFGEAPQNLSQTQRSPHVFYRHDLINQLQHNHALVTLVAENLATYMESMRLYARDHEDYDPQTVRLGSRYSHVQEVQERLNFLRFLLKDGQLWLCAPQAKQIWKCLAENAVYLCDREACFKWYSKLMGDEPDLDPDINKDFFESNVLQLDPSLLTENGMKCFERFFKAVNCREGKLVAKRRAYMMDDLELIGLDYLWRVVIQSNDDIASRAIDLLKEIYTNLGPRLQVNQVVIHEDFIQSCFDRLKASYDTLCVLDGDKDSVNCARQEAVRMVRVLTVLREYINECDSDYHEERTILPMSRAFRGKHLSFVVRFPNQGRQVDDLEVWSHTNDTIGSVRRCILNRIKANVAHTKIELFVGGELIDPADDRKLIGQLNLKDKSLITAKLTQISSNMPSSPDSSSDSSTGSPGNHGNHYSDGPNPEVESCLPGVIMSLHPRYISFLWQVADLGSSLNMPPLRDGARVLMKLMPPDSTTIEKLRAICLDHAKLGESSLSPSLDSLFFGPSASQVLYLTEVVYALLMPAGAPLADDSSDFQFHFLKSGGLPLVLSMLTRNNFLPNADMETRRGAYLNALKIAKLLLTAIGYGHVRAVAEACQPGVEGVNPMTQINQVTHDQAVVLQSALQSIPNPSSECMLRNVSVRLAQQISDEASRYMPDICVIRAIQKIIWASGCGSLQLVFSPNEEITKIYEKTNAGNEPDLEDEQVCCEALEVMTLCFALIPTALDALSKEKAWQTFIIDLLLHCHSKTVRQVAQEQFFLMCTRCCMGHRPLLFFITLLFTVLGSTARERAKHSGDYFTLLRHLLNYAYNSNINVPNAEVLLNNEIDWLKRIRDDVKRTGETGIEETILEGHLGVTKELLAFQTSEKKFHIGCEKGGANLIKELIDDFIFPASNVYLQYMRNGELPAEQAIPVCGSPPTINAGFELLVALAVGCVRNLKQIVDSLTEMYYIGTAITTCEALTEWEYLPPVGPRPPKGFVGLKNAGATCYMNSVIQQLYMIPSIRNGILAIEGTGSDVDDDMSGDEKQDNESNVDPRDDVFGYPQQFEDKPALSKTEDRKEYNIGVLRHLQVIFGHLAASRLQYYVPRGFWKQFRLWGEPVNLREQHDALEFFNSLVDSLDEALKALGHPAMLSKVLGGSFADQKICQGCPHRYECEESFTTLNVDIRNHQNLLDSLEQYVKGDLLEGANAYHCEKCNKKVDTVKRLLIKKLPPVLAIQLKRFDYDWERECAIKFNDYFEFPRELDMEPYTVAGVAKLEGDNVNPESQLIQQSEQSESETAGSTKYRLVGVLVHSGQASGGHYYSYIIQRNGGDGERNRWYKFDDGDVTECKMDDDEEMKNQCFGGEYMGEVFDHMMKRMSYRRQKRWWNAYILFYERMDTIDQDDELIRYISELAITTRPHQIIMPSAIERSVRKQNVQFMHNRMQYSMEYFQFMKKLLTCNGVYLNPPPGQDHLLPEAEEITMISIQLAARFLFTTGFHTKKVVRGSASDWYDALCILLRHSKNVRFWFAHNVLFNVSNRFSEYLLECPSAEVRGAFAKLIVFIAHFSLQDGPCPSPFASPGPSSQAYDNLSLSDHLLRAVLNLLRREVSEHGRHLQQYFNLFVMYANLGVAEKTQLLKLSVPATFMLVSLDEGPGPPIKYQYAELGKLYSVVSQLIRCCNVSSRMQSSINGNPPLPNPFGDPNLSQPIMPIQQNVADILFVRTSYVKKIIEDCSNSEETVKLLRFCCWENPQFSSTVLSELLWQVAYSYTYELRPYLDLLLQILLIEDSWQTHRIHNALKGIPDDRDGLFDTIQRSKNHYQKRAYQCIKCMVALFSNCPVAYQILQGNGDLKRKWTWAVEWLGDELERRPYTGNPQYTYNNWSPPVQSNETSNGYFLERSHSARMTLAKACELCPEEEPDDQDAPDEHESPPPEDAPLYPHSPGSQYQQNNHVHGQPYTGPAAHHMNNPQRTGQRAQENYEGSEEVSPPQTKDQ
UniProt P51784, sequence (P51784 whole entry): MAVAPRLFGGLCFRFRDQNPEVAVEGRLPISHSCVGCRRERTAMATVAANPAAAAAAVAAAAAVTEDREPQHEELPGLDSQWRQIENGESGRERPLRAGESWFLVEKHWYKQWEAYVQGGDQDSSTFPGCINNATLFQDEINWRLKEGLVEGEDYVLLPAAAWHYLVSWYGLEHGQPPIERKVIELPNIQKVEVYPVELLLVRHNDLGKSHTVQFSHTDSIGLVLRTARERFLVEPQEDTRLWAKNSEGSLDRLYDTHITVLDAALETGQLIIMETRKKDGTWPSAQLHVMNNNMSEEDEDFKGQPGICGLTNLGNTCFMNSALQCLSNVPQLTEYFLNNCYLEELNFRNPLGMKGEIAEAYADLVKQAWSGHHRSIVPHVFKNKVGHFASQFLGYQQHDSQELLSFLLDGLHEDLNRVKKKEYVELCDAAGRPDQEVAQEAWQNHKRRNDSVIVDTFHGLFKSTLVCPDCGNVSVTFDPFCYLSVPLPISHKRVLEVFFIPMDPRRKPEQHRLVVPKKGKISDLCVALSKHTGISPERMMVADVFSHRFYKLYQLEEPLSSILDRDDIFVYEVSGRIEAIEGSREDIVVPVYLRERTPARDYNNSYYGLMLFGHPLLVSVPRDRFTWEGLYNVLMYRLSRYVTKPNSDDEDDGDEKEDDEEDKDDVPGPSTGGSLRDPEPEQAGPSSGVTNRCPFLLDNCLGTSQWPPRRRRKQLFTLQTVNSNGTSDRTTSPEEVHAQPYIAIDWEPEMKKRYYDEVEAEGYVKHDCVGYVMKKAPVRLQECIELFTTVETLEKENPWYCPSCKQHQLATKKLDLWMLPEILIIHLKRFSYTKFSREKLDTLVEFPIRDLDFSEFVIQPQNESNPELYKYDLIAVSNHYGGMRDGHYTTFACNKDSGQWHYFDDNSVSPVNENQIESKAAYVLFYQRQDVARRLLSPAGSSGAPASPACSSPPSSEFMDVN
UniProt O00487, sequence (O00487 whole entry): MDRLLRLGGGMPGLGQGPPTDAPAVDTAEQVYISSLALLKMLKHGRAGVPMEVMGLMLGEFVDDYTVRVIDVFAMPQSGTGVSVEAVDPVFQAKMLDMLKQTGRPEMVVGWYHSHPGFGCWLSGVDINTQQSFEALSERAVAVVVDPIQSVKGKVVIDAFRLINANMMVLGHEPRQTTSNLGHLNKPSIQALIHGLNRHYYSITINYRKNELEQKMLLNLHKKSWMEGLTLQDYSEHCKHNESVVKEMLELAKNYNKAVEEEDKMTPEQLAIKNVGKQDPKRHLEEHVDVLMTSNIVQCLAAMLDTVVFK

O=C(CCl)NCCc1cccc2ccccc12
inactive: USP9X 0.0346 | UniProt O00487 0.00956 | UniProt O00507 0.608 | UniProt P51784 0.159 | UniProt Q5T2D3 -0.0259 | UniProt Q8TE49 -0.28 | UniProt Q9P2H5 0.0801 | UniProt Q9UGI0 0.238 | YOD1 0.263
